Data published in PubChem BioAssay (Tox21).
Inconclusive results are not listed. Calls of active or inactive are those of the source. Unless noted, calls follow the shape of the full dose curve.

How the values were obtained:
[1] = Nuclear factor erythroid 2-related factor 2/antioxidant responsive element (Nrf2/ARE) small molecule agonists: qHTS cell viability counter screen in human keratinocytes (AID 1919968; active = well fitted curve in the direction sought with a large enough effect in the repeat runs; an effect the other way counts as inactive or inconclusive; also: nearly all actives have a fitted effect of over 55% in size; also: potency is read from the fitted curve at half-maximal effect)
In short: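 Stably transfected HaCaT (KeratinoSens), 1,500/well. Test agents in DMSO were applied for 23 h, 37 C/5% CO2. CellTiter-Fluor was incubated 1 h before the fluorescence read.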

[2] = biological target: Gonadotropin-releasing hormone receptor (Homo sapiens) (UniProt P30968); test: Human gonadotropin-releasing hormone receptor (GnRHR) small molecule agonists, calcium flux assay in GnRHR-HEK293 cells (AID 1920063); also: nearly all actives have a fitted effect of over 35% in size
In short: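 Stable human GnRHR HEK293 line. 18 h plating, then calcium dye for 1 h at 37 C. Agonist-mode compound addition from DMSO stocks; fluorescence monitored 3 min.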

[3] = biological target: KiSS-1 receptor (Homo sapiens) (UniProt Q969F8); test: Human kisspeptin (KISS1R) small molecule agonists, calcium flux assay in KISS1R-HEK293 cells (AID 1920064; active = well fitted curve in the direction sought with a large enough effect in the repeat runs; an effect the other way counts as inactive or inconclusive)
In short: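 After overnight (18 h) culture at 37 C/5% CO2, human KISS1R-HEK293 cells received calcium dye for 1 h, then test compound; emission at 540 nm (excitation 480 nm) was tracked for 3 min.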

[4] = G protein-coupled receptor (GPCR) small molecule agonists, calcium flux assay: HEK293 wild type cell line counter screen (AID 1920065)
In short: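 Following 18 h incubation at 37 C/5% CO2, plates got calcium dye for 1 h; compounds, ATP or DMSO were then pinned in and fluorescence followed kinetically (480/540 nm).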

[5] = p53 small molecule agonists, cell-based qHTS assay with human liver microsomes (AID 1963577)
In short: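 Fluorescence of the beta-lactamase reporter in p53RE-bla cells, detected with LiveBLAzer substrate (2 h, room temperature, dark), served as the read-out after 16 h compound exposure at 37 C with human liver microsomes and NADPH, each 0.5 mg/mL final.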

[6] = p53 small molecule agonists, cell-based qHTS assay with rat liver microsomes (AID 1963578)
In short: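 Cells carrying a p53 response element–beta-lactamase reporter were plated and rested 5 h, then dosed with compound in DMSO plus rat liver microsomes and NADPH, each at 0.5 mg/mL final. After 16 h at 37 C, LiveBLAzer substrate was added for 2 h.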

[7] = p53 small molecule agonists, cell-based qHTS assay with human liver microsomes: qHTS cell viability counter screen (AID 1963579); also: nearly all actives have a fitted effect of over 45% in size; also: potency is read from the fitted curve at half-maximal effect
In short: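 Cytotoxicity counter screen: p53RE-bla, 4,000 cells/well; 5 h settle, 37 C/5% CO2; cpd + HLM 0.5 mg/mL + NADPH 0.5 mg/mL (final); 16 h, 37 C; CellTiter-Glo, 30 min RT, luminescence.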

[8] = p53 small molecule agonists, cell-based qHTS assay with rat liver microsomes: qHTS cell viability counter screen (AID 1963580); also: nearly all actives have a fitted effect of over 45% in size
In short: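 Cytotoxicity counter screen: intracellular ATP read by CellTiter-Glo luminescence in the p53 reporter wells. HCT-116 p53RE-bla cells were treated for 16 h at 37 C alongside rat liver microsomes and NADPH, each 0.5 mg/mL final.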

[9] = p53 small molecule agonists, cell-based qHTS assay: qHTS cell viability counter screen (AID 1963581); also: nearly all actives have a fitted effect of over 45% in size; also: potency is read from the fitted curve at half-maximal effect
In short: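 qHTS counter screen: 16 h compound exposure at 37 C of p53RE-bla HCT-116 cells (4,000 per well, seeded 5 h prior), cell viability by ATP luminescence.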

[10] = p53 small molecule agonists, cell-based qHTS assay (AID 1963582; active = well fitted activation curve with a large enough effect in the signal ratio in the repeat runs, not every such curve was filed as active; the % refers to the signal ratio)
In short: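 Measured: fluorescence from cleaved LiveBLAzer substrate. System: p53RE-bla cells, 16 h compound treatment at 37 C, 2 h substrate step at room temperature.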

[11] = biological target: 5-hydroxytryptamine receptor 2A (Homo sapiens) (UniProt P28223); test: 5-hydroxytryptamine receptor 2A (HTR2A) small molecule antagonists, cell-based qHTS assay (AID 1963586); also: nearly all actives have a fitted effect of over 45% in size; also: potency is read from the fitted curve at half-maximal effect
In short: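 CHO cells stably expressing human HTR2A were plated for 18 h at 37 C, then loaded with calcium dye for 1 h. Compounds were preincubated 5 min at room temperature before DOI (4 nM solution) was added. Kinetic fluorescence was read for 3 min.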

[12] = biological target: 5-hydroxytryptamine receptor 2A (Homo sapiens) (UniProt P28223); test: 5-hydroxytryptamine receptor 2A (HTR2A) small molecule agonists, cell-based qHTS assay (AID 1963587); also: nearly all actives have a fitted effect of over 30% in size; also: potency is read from the fitted curve at half-maximal effect
In short: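 Kinetic calcium-flux fluorescence (2 min, 1 sec intervals) after compound addition in agonist mode. HTR2A-CHO cells were cultured 18 h, then dye-loaded 1 h at 37 C.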

[13] = biological target: Muscarinic acetylcholine receptor M1 (Homo sapiens) (UniProt P11229); test: Cholinergic receptor muscarinic 1 (CHRM1) small molecule antagonists, cell-based qHTS assay (AID 1963588); also: nearly all actives have a fitted effect of over 40% in size; also: potency is read from the fitted curve at half-maximal effect
In short: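 Compounds were tested at 15 concentrations in three independent runs. Dye-loaded CHRM1-CHO cells were exposed 5 min at room temperature before stimulation by acetylcholine added at 50nM. Intracellular calcium was read kinetically on FDSS for 3 min.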

[14] = biological target: Muscarinic acetylcholine receptor M1 (Homo sapiens) (UniProt P11229); test: Cholinergic receptor muscarinic 1 (CHRM1) small molecule agonists, cell-based qHTS assay (AID 1963589); also: nearly all actives have a fitted effect of over 35% in size
In short: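 Kinetic fluorescence (1 s intervals) of calcium-sensitive dye in human M1 CHO cells after compound addition; cells pre-incubated 18 h at 37 C/5% CO2 and dye-loaded 1 h.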

[15] = cAMP Responsive Elements (CRE) small molecule agonists, cell-based qHTS assay (AID 1963590)
In short: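 Test agents in DMSO were incubated 3 h at 37 C/5% CO2 with CRE-bla HEK 293T cells seeded 18 h earlier; LiveBLAzer B/G FRET substrate was added and read after 2 h at room temperature.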

[16] = cAMP Responsive Elements (CRE) small molecule antagonists, cell-based qHTS assay (AID 1963591; active = well fitted inhibition curve with a large enough effect in the signal ratio in the repeat runs, not every such curve was filed as active; the % refers to the signal ratio)
In short: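 Reporter line CRE-bla HEK 293T in dialyzed-FBS DMEM; cells preincubated 18 h, treated 3 h with compound plus NKH477 (0.25 uM final); LiveBLAzer FRET, 2 h RT.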

[17] = biological target: Beta-2 adrenergic receptor (Homo sapiens) (UniProt P07550); test: Adrenergic beta2 receptor (ADRB2) small molecule antagonists, cell-based qHTS assay (AID 1963592); also: nearly all actives have a fitted effect of over 50% in size; also: potency is read from the fitted curve at half-maximal effect
In short: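 Assay format: CHO-ADRB2 cells, 18-20hr seeding at 37C/5% CO2, then compound plus 1nM isoproterenol agonist mix for 0.5hr RT. Homogeneous time-resolved fluorescence cAMP detection after 1hr, expressed as 665/615 nm ratio.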

[18] = biological target: D(2) dopamine receptor (Homo sapiens) (UniProt P14416); test: Dopamine D2 receptor (DRD2) small molecule agonists, cell-based qHTS assay (AID 1963594); also: nearly all actives have a fitted effect of over 35% in size
In short: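 cAMP accumulation in DRD2-HEK293 cells measured by HTRF after 1 h detection; compounds added 10 min before NKH477 (200nM […]) forskolin-analogue stimulation, 30 min at room temperature, with Ro20-1724 present at 0.1 mM final.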

[19] = biological target: D(2) dopamine receptor (Homo sapiens) (UniProt P14416); test: Dopamine D2 receptor (DRD2) small molecule antagonists, cell-based qHTS assay (AID 1963595; active = well fitted inhibition curve with a large enough effect in the signal ratio in the repeat runs, with a control signal flat; the % refers to the signal ratio; also: potency is read from the fitted curve at half-maximal effect)
In short: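 HTRF cAMP read-out at 665 and 620 nm emission (340 nm excitation). Antagonist mode: compounds were tested against 12 nM quinpirole in DRD2-HEK293 cells, with 200 nM NKH477 raising cAMP and 0.1 mM Ro20-1724 blocking its breakdown.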

[20] = Nuclear factor erythroid 2-related factor 2/antioxidant responsive element (Nrf2/ARE) small molecule agonists: luciferase reporter gene qHTS assay in human keratinocytes (AID 1919969); also: nearly all actives have a fitted effect of over 35% in size; also: potency is read from the fitted curve at half-maximal effect

Measured: Potency

Sequence of Muscarinic acetylcholine receptor M1 (Homo sapiens) (P11229 whole entry, looked up): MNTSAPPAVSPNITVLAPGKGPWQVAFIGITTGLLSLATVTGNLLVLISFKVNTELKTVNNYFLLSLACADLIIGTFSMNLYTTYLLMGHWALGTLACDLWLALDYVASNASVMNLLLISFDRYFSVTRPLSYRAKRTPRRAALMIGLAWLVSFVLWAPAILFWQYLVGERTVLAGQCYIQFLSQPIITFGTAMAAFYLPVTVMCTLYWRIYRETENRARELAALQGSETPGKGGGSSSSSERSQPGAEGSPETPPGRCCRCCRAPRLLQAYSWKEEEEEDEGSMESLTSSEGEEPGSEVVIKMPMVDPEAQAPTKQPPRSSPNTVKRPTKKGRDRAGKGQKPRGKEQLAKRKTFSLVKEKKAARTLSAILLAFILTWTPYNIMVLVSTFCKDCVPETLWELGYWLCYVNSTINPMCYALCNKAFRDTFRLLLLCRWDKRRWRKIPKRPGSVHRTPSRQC
Sequence of 5-hydroxytryptamine receptor 2A (Homo sapiens) (P28223 whole entry, looked up): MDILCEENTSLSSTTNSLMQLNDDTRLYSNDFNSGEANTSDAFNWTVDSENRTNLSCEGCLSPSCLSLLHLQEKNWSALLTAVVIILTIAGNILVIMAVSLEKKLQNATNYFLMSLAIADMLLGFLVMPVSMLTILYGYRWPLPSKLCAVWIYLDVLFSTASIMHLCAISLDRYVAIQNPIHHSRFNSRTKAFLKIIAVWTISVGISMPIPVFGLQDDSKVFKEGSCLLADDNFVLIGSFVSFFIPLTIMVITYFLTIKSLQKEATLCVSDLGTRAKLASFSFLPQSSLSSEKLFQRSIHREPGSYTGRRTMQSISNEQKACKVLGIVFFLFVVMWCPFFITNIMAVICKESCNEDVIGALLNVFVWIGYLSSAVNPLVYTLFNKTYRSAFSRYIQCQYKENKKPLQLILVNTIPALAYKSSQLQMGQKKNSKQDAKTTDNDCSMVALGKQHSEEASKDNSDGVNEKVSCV
Sequence of Gonadotropin-releasing hormone receptor (Homo sapiens) (P30968 whole entry, looked up): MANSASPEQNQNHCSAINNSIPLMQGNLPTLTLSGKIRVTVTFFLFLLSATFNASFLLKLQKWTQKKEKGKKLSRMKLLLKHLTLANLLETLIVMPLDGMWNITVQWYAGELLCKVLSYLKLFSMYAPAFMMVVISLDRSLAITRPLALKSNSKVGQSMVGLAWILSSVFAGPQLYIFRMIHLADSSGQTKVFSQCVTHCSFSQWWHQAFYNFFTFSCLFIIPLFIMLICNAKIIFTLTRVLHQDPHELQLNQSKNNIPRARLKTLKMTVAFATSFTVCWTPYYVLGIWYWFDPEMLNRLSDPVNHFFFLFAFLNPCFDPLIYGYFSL
Sequence of Beta-2 adrenergic receptor (Homo sapiens) (P07550 whole entry, looked up): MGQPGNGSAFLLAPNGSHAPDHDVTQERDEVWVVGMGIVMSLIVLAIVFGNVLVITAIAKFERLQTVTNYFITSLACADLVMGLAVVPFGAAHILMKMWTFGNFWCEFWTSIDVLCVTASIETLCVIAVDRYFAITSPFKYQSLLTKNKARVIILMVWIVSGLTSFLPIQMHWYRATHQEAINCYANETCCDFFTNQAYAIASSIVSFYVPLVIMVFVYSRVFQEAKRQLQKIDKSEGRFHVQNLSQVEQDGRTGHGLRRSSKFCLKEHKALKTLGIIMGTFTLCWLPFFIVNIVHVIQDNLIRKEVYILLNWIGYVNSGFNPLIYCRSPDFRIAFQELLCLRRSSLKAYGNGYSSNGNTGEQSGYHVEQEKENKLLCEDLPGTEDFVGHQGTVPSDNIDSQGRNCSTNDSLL
Sequence of D(2) dopamine receptor (Homo sapiens) (P14416 whole entry, looked up): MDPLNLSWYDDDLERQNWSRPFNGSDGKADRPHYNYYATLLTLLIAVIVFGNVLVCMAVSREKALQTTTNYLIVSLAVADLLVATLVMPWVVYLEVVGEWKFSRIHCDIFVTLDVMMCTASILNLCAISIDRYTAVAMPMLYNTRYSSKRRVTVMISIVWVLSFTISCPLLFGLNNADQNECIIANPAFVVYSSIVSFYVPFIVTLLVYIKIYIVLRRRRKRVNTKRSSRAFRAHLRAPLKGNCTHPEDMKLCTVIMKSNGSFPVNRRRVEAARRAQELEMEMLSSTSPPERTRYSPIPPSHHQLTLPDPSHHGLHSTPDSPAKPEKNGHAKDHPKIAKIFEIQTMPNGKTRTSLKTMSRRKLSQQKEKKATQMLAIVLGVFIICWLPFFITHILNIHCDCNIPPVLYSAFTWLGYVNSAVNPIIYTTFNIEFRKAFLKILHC
Sequence of KiSS-1 receptor (Homo sapiens) (Q969F8 whole entry, looked up): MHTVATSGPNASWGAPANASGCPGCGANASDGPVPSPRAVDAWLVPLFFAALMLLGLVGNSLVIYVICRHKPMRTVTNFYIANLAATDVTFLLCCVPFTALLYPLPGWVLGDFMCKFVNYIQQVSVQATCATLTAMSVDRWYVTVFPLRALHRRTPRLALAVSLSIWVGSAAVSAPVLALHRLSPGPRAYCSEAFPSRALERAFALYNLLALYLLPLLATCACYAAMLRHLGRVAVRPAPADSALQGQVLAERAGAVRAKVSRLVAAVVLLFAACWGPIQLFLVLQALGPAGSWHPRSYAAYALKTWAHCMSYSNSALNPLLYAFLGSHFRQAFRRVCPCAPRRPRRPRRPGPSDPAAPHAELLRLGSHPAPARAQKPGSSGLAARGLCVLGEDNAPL

CCOB(OCC)OCC
inactive: [1] | [2] | [3] | [4] | [5] | [6] | [7] | [8] | [9] | [10] | [11] | [12] | [13] | [14] | [15] | [16] | [17] | [18]

Oc1ccccc1-c1nnco1
inactive: [1] | [2] | [3] | [4] | [5] | [6] | [7] | [8] | [9] | [10] | [11] | [12] | [13] | [14] | [15] | [16] | [17] | [18] | [19]

CCCCCC
inactive: [1] | [2] | [3] | [4] | [5] | [6] | [7] | [8] | [9] | [10] | [11] | [12] | [13] | [14] | [15] | [16] | [17] | [18] | [19]

Nc1c(Cl)cc(Cl)cc1[N+](=O)[O-]
inactive: [1] | [2] | [3] | [4] | [5] | [6] | [7] | [8] | [9] | [10] | [11] | [12] | [13] | [14] | [15] | [17] | [18] | [19]

CC(C)C(O)(c1ccc(OC(F)(F)F)cc1)c1cncnc1 (stereo unspecified)
inactive: [1] | [2] | [3] | [4] | [5] | [6] | [7] | [8] | [9] | [10] | [11] | [12] | [13] | [14] | [15] | [16] | [17] | [18] | [19]

O=S(=O)(O)c1ccc(Nc2nc(Nc3ccc(/C=C/c4ccc(Nc5nc(Nc6ccc(S(=O)(=O)O)cc6)nc(N(CCO)CCO)n5)cc4S(=O)(=O)O)c(S(=O)(=O)O)c3)nc(N(CCO)CCO)n2)cc1
inactive: [1] | [20] | [4] | [7] | [11] | [12] | [13] | [14] | [15] | [17] | [18] | [19]

CCc1c(C)cc(N)c(CC)c1N
inactive: [1] | [2] | [3] | [4] | [5] | [6] | [7] | [8] | [9] | [10] | [11] | [12] | [13] | [14] | [15] | [16] | [18] | [19]

CCCCOC(=O)CC#N
inactive: [1] | [2] | [3] | [4] | [5] | [6] | [8] | [9] | [10] | [11] | [12] | [13] | [14] | [15] | [17] | [18]
active: [7] 17 µM

CN(C)CCOc1ccccc1Cc1ccccc1
active: [11] 0.326 µM | [13] 1.45 µM | [17] 33.5 µM
inactive: [1] | [20] | [4] | [7] | [8] | [12] | [14] | [15] | [16] | [18] | [19]

[Cl][Bi]([Cl])([c]1ccccc1)([c]1ccccc1)[c]1ccccc1
active: [1] 6.08 µM | [20] 1.53 µM | [7] 4.05 µM | [9] 9.07 µM | [19] 13.6 µM
inactive: [4] | [6] | [11] | [13] | [17] | [18]

CC(C)Cc1ccc(CC(=O)O)cc1
inactive: [1] | [2] | [3] | [4] | [5] | [6] | [7] | [8] | [9] | [10] | [11] | [12] | [13] | [14] | [15] | [16] | [17] | [18] | [19]

CCCC(CCC)(C(=O)OCC)C(=O)OCC
active: [11] 3.26 µM | [12] 1.69 µM
inactive: [1] | [20] | [4] | [8] | [9] | [10] | [13] | [14] | [15] | [16] | [17] | [19]

CC(C)CCOCc1ccccc1
inactive: [1] | [20] | [4] | [7] | [9] | [11] | [12] | [13] | [14] | [15] | [17] | [18] | [19]

CCCCCCCCCCC1CO1 (stereo unspecified)
inactive: [1] | [2] | [3] | [4] | [5] | [6] | [7] | [8] | [9] | [10] | [11] | [12] | [13] | [14] | [15] | [16] | [17] | [18] | [19]

C[C@@H](N)C(=O)O
inactive: [1] | [2] | [3] | [4] | [5] | [6] | [7] | [8] | [9] | [10] | [11] | [12] | [13] | [14] | [15] | [16] | [17] | [18]

Cc1ccccn1
inactive: [1] | [2] | [3] | [4] | [5] | [6] | [7] | [8] | [9] | [10] | [11] | [13] | [14] | [15] | [16] | [17] | [18] | [19]
